BJeLR lethal: MLPCN primary cell-based screen for lethality selective to Ras in HRASV12 cells; AID 1554, 2009; BJeLR (HRASV12) viability, CellTiter-Glo ATP luminescence, 48 h; actives 0.17% (n = 300,000); inhibition, % (no concentration beside the values); in the data active means inhibition above about 50%
PfHsp40 yeast: rescue of yeast from PfHsp40 toxicity, primary screen, S. cerevisiae, ATP luminescence | growth rescue, % at 12.5 µM | actives 0.68% (n = 340,000) | AID 504582, 2011 | S. cerevisiae expressing PfHsp40, growth rescue; in the data active means growth rescue above about 28%, passing the limit was not always enough;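 further: yeast W303a lacking pdr1 and pdr3 grown in galactose medium; growth measured after three days at 30 °C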
MazF activator: activators of E. coli MazEF toxin-antitoxin RNase, primary screen, biochemical, fluorescence, uHTS. actives 0.32% (n = 350,000). AID 504720, 2011. FAM/BHQ RNA-DNA oligo cleavage fluorescence, 5 h. activation, % at 20 µM. Endoribonuclease toxin MazF (Escherichia coli (strain K12)), P0AE70; in the data active means activation above about 50%
Target sequence (P0AE70 whole entry, looked up): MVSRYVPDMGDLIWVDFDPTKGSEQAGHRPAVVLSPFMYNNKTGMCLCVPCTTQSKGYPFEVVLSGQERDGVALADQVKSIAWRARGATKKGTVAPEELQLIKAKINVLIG
BH1578 lux ind: inducers of Vibrio cholerae quorum light production without autoinducers, primary screen, BH1578 luxS cqsA deficient, single point | V. cholerae BH1578 lux reporter, luminescence, 6 h | activation, % at 18.7 µM | actives 0.16% (n = 350,000) | AID 588436, 2011; in the data active means activation mostly above about 9.7%, no sharp cut-off
VHR inh abs: VHR1 phosphatase inhibitors, primary screen, biochemical, absorbance, uHTS; Dual specificity protein phosphatase 3 (Homo sapiens), P51452; actives 0.52% (n = 290,000); inhibition, % at 13.3 µM; recombinant VHR phosphatase, pNPP absorbance; in the data active means inhibition above about 50%
Target sequence (P51452 whole entry, looked up): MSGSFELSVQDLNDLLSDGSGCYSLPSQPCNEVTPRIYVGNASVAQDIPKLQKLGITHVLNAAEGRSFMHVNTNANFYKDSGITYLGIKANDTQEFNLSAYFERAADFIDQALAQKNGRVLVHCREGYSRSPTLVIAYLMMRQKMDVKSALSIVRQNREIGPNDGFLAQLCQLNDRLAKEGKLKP
3CLpro inhibitor: SARS-CoV 3CLpro protease inhibitors, primary screen, biochemical, quenched FRET; Replicase polyprotein 1ab (Severe acute respiratory syndrome coronavirus), P0C6X7; recombinant SARS-CoV 3CLpro, quenched FRET peptide cleavage; inhibition, % at 6 µM; actives 0.14% (n = 290,000); AID 1706, 2009; in the data active means inhibition above about 12%
Numbers stand for hits. Sampled rows, rich in hits. Any-hit rate of the full collection: about 1.7%.

How did C=CCSC1=N/C(=C\c2cc(OC)c3c(c2)OCO3)C(=O)S1 do in these assays?
BJeLR lethal: inactive; PfHsp40 yeast: inactive; MazF activator: 517.5; BH1578 lux ind: inactive; VHR inh abs: inactive; 3CLpro inhibitor: inactive

What do the screens show for `CC(=O)Nc1ccc(C(=O)CSc2cc(C)c3cccc(C)c3n2)cc1`?
BJeLR lethal: inactive; PfHsp40 yeast: inactive; MazF activator: 78; BH1578 lux ind: inactive; VHR inh abs: inactive; 3CLpro inhibitor: inactive

What do the screens show for `Cc1c(C(=O)NCCSCc2ccc(F)cc2)cnn1-c1ccc(Cl)cc1`?
BJeLR lethal: inactive; PfHsp40 yeast: 43; MazF activator: inactive; BH1578 lux ind: inactive; VHR inh abs: inactive; 3CLpro inhibitor: inactive

How did O=C1OCC/C1=C\c1ccc2c(c1)OCO2 do in these assays?
BJeLR lethal: inactive; PfHsp40 yeast: inactive; MazF activator: inactive; BH1578 lux ind: inactive; VHR inh abs: 52; 3CLpro inhibitor: inactive

What do the screens show for `CC(C)NC(=O)COC(=O)CNC(=O)c1cc(Cl)cc([N+](=O)[O-])c1`?
BJeLR lethal: inactive; PfHsp40 yeast: inactive; MazF activator: inactive; BH1578 lux ind: inactive; VHR inh abs: inactive; 3CLpro inhibitor: inactive

Results for COc1cccc(CNc2nc3cc(-c4cccc(C(=O)NCCO)c4)sc3c(=O)n2C)c1 ?
BH1578 lux ind: inactive

Results for CC(OC(=O)Cc1ccccc1F)C(=O)Nc1ccc(Cl)cn1 (configuration not stated) ?
MazF activator: inactive; BH1578 lux ind: inactive

What do the screens show for `CN(C)c1ccc(Nc2nc(-c3cccnc3)cs2)cc1`?
BJeLR lethal: inactive; PfHsp40 yeast: inactive; MazF activator: inactive; BH1578 lux ind: inactive; VHR inh abs: inactive; 3CLpro inhibitor: inactive

What do the screens show for `Cc1ccsc1C(=O)NCc1ccccc1Cl`?
BJeLR lethal: inactive; PfHsp40 yeast: inactive; MazF activator: inactive; BH1578 lux ind: inactive; VHR inh abs: 58.5; 3CLpro inhibitor: inactive

What do the screens show for `S=c1[nH]c2ccc3ccccc3c2[nH]1`?
BJeLR lethal: inactive; PfHsp40 yeast: inactive; MazF activator: inactive; BH1578 lux ind: inactive; VHR inh abs: 53.0; 3CLpro inhibitor: inactive

How did CN1C(=O)C(C)(C)c2cc(S(=O)(=O)N3CCN(c4ccc(F)cc4)CC3)ccc21 do in these assays?
BJeLR lethal: inactive; PfHsp40 yeast: inactive; MazF activator: inactive; BH1578 lux ind: inactive; VHR inh abs: inactive; 3CLpro inhibitor: inactive

How did COc1ccc(-c2nc(CS(=O)CC(=O)NCCCN3CCCC3)c(C)o2)cc1OC (configuration not stated) do in these assays?
BJeLR lethal: inactive; PfHsp40 yeast: inactive; MazF activator: inactive; BH1578 lux ind: inactive; VHR inh abs: inactive; 3CLpro inhibitor: inactive

How did OC(c1ccccc1)c1ncc(-c2ccccc2F)[nH]1 (configuration not stated) do in these assays?
BH1578 lux ind: inactive

What do the screens show for `COC(=O)c1sc(-c2ccc(C(C)(C)C)cc2)cc1NC(=O)COCC(=O)O`?
BJeLR lethal: inactive; PfHsp40 yeast: 33; MazF activator: inactive; BH1578 lux ind: inactive; VHR inh abs: inactive; 3CLpro inhibitor: inactive

Results for Cc1cccn2c(=O)c3cc(C(=O)NCc4ccco4)c(=N)n(CCc4ccccc4)c3nc12 ?
PfHsp40 yeast: inactive; MazF activator: 54.0; BH1578 lux ind: inactive; VHR inh abs: inactive; 3CLpro inhibitor: inactive

How did COc1ccc(NC(=S)Nc2cccc3cnccc23)cc1 do in these assays?
BJeLR lethal: inactive; PfHsp40 yeast: inactive; MazF activator: 70; BH1578 lux ind: inactive; VHR inh abs: inactive; 3CLpro inhibitor: inactive

Results for Cc1cc(C(=O)COC(=O)c2nn(C)c(=O)c3ccccc23)c(C)n1C ?
PfHsp40 yeast: inactive; MazF activator: inactive; BH1578 lux ind: inactive

Results for Nc1ccc2c(c1)Cc1cc([N+](=O)[O-])ccc1-2 ?
BJeLR lethal: inactive; PfHsp40 yeast: inactive; MazF activator: inactive; BH1578 lux ind: inactive; VHR inh abs: inactive; 3CLpro inhibitor: inactive

How did Cc1ccc(-c2cnc(C(O)c3cc(F)cc(Cl)c3)[nH]2)cc1 (configuration not stated) do in these assays?
BH1578 lux ind: inactive

What do the screens show for `Cn1cc(S(=O)(=O)N2CCN(c3ccccc3F)CC2)c(=O)n(C)c1=O`?
BJeLR lethal: inactive; PfHsp40 yeast: inactive; MazF activator: inactive; BH1578 lux ind: inactive; VHR inh abs: 53.3; 3CLpro inhibitor: inactive

Results for CN1/C(=C\C(=O)c2cccs2)C(C)(C)c2ccccc21 ?
BJeLR lethal: inactive; PfHsp40 yeast: 153.5; MazF activator: inactive; BH1578 lux ind: inactive; VHR inh abs: inactive; 3CLpro inhibitor: inactive

Results for CCOc1ccccc1C1c2cc3c(cc2OC(C)(N2CCCC2)C1C)OCO3 (configuration not stated) ?
BJeLR lethal: inactive; PfHsp40 yeast: inactive; MazF activator: inactive; BH1578 lux ind: inactive

What do the screens show for `COc1ccc(-n2sc3ccccc3c2=O)cc1`?
MazF activator: inactive; BH1578 lux ind: inactive

What do the screens show for `Cc1ccccc1N=Nc1ccc(O)c2ncccc12`?
BJeLR lethal: 66; PfHsp40 yeast: inactive; MazF activator: inactive; BH1578 lux ind: inactive; VHR inh abs: inactive; 3CLpro inhibitor: inactive

Results for CCOC(=O)N1CCN(S(=O)(=O)c2cn(C)c(=O)n(C)c2=O)CC1 ?
BJeLR lethal: inactive; PfHsp40 yeast: inactive; MazF activator: inactive; BH1578 lux ind: inactive; VHR inh abs: 52.2; 3CLpro inhibitor: inactive

How did COC(=O)Cn1c2ccc(C)cc2c2nc3ccccc3nc21 do in these assays?
BJeLR lethal: inactive; PfHsp40 yeast: inactive; MazF activator: inactive; BH1578 lux ind: inactive; VHR inh abs: inactive; 3CLpro inhibitor: inactive

How did O=C(Nc1cccc(C(=O)O)c1)Nc1cccc2ccccc12 do in these assays?
BJeLR lethal: inactive; PfHsp40 yeast: inactive; MazF activator: inactive; BH1578 lux ind: inactive; VHR inh abs: inactive; 3CLpro inhibitor: inactive

How did CCOC(=O)N1CCC(NC(=O)c2cnn3c2NC(c2ccco2)CC3C(F)(F)F)CC1 (configuration not stated) do in these assays?
BJeLR lethal: inactive; PfHsp40 yeast: inactive; MazF activator: inactive; BH1578 lux ind: inactive; VHR inh abs: inactive; 3CLpro inhibitor: inactive

What do the screens show for `CCOC(=O)N1CCC(NC(=O)c2cc(COc3ccccc3SC)on2)CC1`?
BJeLR lethal: inactive; PfHsp40 yeast: inactive; MazF activator: inactive; BH1578 lux ind: inactive; VHR inh abs: 52.8; 3CLpro inhibitor: inactive

Screening data deposited in PubChem by several laboratories.
